The values below come from the supplement of paper PMC10037445.

In assay [1] the test system is RAW-Dual. Nature of the assay: NF-kB SEAP reporter activity, fold change vs agonist alone; cytotoxicity flag (confluency mask): not cytotoxic; higher = enhanced NF-kB activity. A digest of the protocol:
(§1)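 Cytotoxic wells were those whose IncuCyte confluency was below 70% of agonist controls in both mask sets. The cells were RAW-Dual macrophages at 50,000 cells/well in DMEM on 384-well plates, dosed with 50 nL of library stock by pin tool, stimulated with a PRR agonist 1 h later, and kept at 37 °C, 5% CO2 for 20 hours. IRF and NF-κB reporter activity, as fold change over agonist-alone wells, came from supernatant read by QuantiLuc luminescence and QuantiBlue absorbance, respectively.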

For assay [2], the system named is RAW-Dual. In words: NF-kB SEAP reporter activity, fold change vs agonist alone; higher = enhanced NF-kB activity. A digest of the protocol:
as §1

For assay [3], the system named is RAW-Dual. In words: NF-kB SEAP reporter activity, fold change vs agonist alone; cytotoxicity flag (confluency mask): cytotoxic (confluency <70% of control); higher = enhanced NF-kB activity. A digest of the protocol: as §1
Where [4] appears, read: agonist: ODN 1826 (TLR9) 0.5 ug/mL.
Setting [5] is: agonist: Pam2CSK4 (TLR2/6) 0.1 ug/mL.
Where [6] appears, read: agonist: Pam3CSK4 (TLR2/1) 0.1 ug/mL.
Where [7] appears, read: library stock concentration (final ~1000-fold dilution): 10 mM, cytotoxicity flag (confluency mask): not cytotoxic, agonist: Imiquimod (TLR7) […].
Setting [8] is: library stock concentration (final ~1000-fold dilution): 10 mM, cytotoxicity flag (confluency mask): not cytotoxic, agonist: MPLA (TLR4) […].
Setting [9] is: library stock concentration (final ~1000-fold dilution): 10 mM water, cytotoxicity flag (confluency mask): not cytotoxic, agonist: Imiquimod (TLR7) […].
The mark [10] stands for this setting: library stock concentration (final ~1000-fold dilution): 10 mM water, cytotoxicity flag (confluency mask): not cytotoxic, agonist: MPLA (TLR4) […].

The full ranking holds about 2,900 compounds; the median of “NF-kB SEAP reporter activity, fold change vs agonist alone” is about 0.99, and the highest 2% start at about 2.6. The list comes from a sample in which the highest values are over-represented; it also holds similar structures and randomly drawn compounds.

In the case of `Cc1cc(Nc2nc(NC(C)c3ccc(F)cc3)c(C#N)cc2F)n[nH]1` (configuration not stated) (library stock concentration (final ~1000-fold dilution): 10 mM), the “NF-kB SEAP reporter activity” value came out at 1.87 with RAW-Dual [1] (agonist: LPS (TLR4) 0.1 ug/mL), 0.965 in the assay on RAW-Dual [1] (setting [4]), 1.44 in the assay on RAW-Dual [1] (setting [5]) and 0.993 in the assay with RAW-Dual [1] (setting [6]).
For the compound `Cc1cc(Nc2nc(NC(C)c3ccc(F)cc3)c(C#N)cc2F)n[nH]1` (configuration not stated), the “NF-kB SEAP reporter activity” value in the assay with RAW-Dual [2] (setting [7]) came out at 1; in the assay on RAW-Dual [2] (setting [8]), 0.984.
Consider `Cc1cc(Nc2cc(Cl)nc(Oc3ccc([N+](=O)[O-])cc3)n2)n[nH]1`, for which the “NF-kB SEAP reporter activity” value in the assay on RAW-Dual [2] (setting [7]) is 1.24; in the assay with RAW-Dual [2] (setting [8]), 2.16.
Consider `Cc1cc(Nc2cc(Cl)nc(Oc3ccc([N+](=O)[O-])cc3)n2)n[nH]1` (library stock concentration (final ~1000-fold dilution): 10 mM), for which the “NF-kB SEAP reporter activity” value was found to be 3.28 in the assay on RAW-Dual [1] (agonist: LPS (TLR4) 0.1 ug/mL), 2.32 with RAW-Dual [1] (setting [4]), 1.82 in the assay with RAW-Dual [1] (setting [5]) and 2.92 in the assay on RAW-Dual [1] (setting [6]).
For the compound `O=C(O)[C@H](O)Cc1ccc(O)c(O)c1`, the “NF-kB SEAP reporter activity” value in the assay with RAW-Dual [2] (setting [9]) amounted to 0.919; in the assay on RAW-Dual [2] (setting [10]), 1.04.
Consider `O=C(O)[C@H](O)Cc1ccc(O)c(O)c1` (library stock concentration (final ~1000-fold dilution): 10 mM water), for which the “NF-kB SEAP reporter activity” value in the assay with RAW-Dual [1] (agonist: LPS (TLR4) 0.1 ug/mL) was 1.19; in the assay on RAW-Dual [1] (setting [4]), 1.22; with RAW-Dual [1] (setting [5]), 1.1; in the assay with RAW-Dual [1] (setting [6]), 1.
`COc1nc2ccc(Br)cc2cc1C(c1ccccc1)C(O)(CCN(C)C)c1cccc2ccccc12` (configuration not stated): the “NF-kB SEAP reporter activity” value with RAW-Dual [2] (setting [7]) was determined as 0.771; in the assay with RAW-Dual [2] (setting [8]), 0.783.
On to `COc1nc2ccc(Br)cc2cc1C(c1ccccc1)C(O)(CCN(C)C)c1cccc2ccccc12` (configuration not stated) (library stock concentration (final ~1000-fold dilution): 10 mM), for which the “NF-kB SEAP reporter activity” value with RAW-Dual [1] (agonist: LPS (TLR4) 0.1 ug/mL) was found to be 0.761; in the assay on RAW-Dual [1] (setting [4]), 0.86; in the assay with RAW-Dual [1] (setting [5]), 0.78; in the assay on RAW-Dual [1] (setting [6]), 0.531.
As to `NCC1OC(OC2C(CO)OC(OC3C(O)C(N)CC(N)C3OC3OC(CO)C(O)C(O)C3N)C2O)C(N)C(O)C1O.O=S(=O)(O)O` (configuration not stated) (library stock concentration (final ~1000-fold dilution): 10 mM water), the “NF-kB SEAP reporter activity” value with RAW-Dual [1] (agonist: LPS (TLR4) 0.1 ug/mL) was 1.05; in the assay on RAW-Dual [1] (setting [4]) it was 1.24; with RAW-Dual [1] (setting [5]) it was 1.27; with RAW-Dual [1] (setting [6]), 1.03.
Consider `NCC1OC(OC2C(CO)OC(OC3C(O)C(N)CC(N)C3OC3OC(CO)C(O)C(O)C3N)C2O)C(N)C(O)C1O.O=S(=O)(O)O` (configuration not stated), for which the “NF-kB SEAP reporter activity” value turned out to be 0.946 in the assay with RAW-Dual [2] (setting [9]) and 1.03 with RAW-Dual [2] (setting [10]).
As to `CC(C)(C)NCC(O)COc1ccccc1C1CCCC1.CC(C)(C)NCC(O)COc1ccccc1C1CCCC1.O=S(=O)(O)O` (configuration not stated), the “NF-kB SEAP reporter activity” value in the assay with RAW-Dual [2] (setting [7]) came to 1.29; in the assay on RAW-Dual [2] (setting [8]) it was 1.32.
Turning to `CC(C)(C)NCC(O)COc1ccccc1C1CCCC1.CC(C)(C)NCC(O)COc1ccccc1C1CCCC1.O=S(=O)(O)O` (configuration not stated) (library stock concentration (final ~1000-fold dilution): 10 mM), the “NF-kB SEAP reporter activity” value turned out to be 0.844 in the assay on RAW-Dual [1] (agonist: LPS (TLR4) 0.1 ug/mL), 1.08 with RAW-Dual [1] (setting [4]), 0.857 in the assay on RAW-Dual [1] (setting [5]) and 0.842 in the assay with RAW-Dual [1] (setting [6]).
On to `CN1CCc2c(c3ccccc3n2Cc2ccccc2)C1.CN1CCc2c(c3ccccc3n2Cc2ccccc2)C1.O=S(=O)(O)c1cccc2c(S(=O)(=O)O)cccc12` (library stock concentration (final ~1000-fold dilution): 2 mM), for which the “NF-kB SEAP reporter activity” value is 1.29 in the assay on RAW-Dual [1] (agonist: LPS (TLR4) 0.1 ug/mL), 0.722 with RAW-Dual [1] (setting [4]), 0.952 in the assay on RAW-Dual [1] (setting [5]) and 0.958 with RAW-Dual [1] (setting [6]).
For the compound `CN1CCc2c(c3ccccc3n2Cc2ccccc2)C1.CN1CCc2c(c3ccccc3n2Cc2ccccc2)C1.O=S(=O)(O)c1cccc2c(S(=O)(=O)O)cccc12`, the “NF-kB SEAP reporter activity” value in the assay on RAW-Dual [2] (library stock concentration (final ~1000-fold dilution): 2 mM, cytotoxicity flag (confluency mask): not cytotoxic, agonist: MPLA (TLR4) […]) was 1.15.
For `CN1CCc2c(c3ccccc3n2Cc2ccc(C(=O)NO)cc2)C1`, the “NF-kB SEAP reporter activity” value was found to be 1 with RAW-Dual [2] (setting [7]) and 1.11 with RAW-Dual [2] (setting [8]).
`CN1CCc2c(c3ccccc3n2Cc2ccc(C(=O)NO)cc2)C1` (library stock concentration (final ~1000-fold dilution): 10 mM): the “NF-kB SEAP reporter activity” value turned out to be 1.15 with RAW-Dual [1] (agonist: LPS (TLR4) 0.1 ug/mL), 1.21 in the assay with RAW-Dual [1] (setting [4]), 0.779 in the assay on RAW-Dual [1] (setting [5]) and 1.15 in the assay with RAW-Dual [1] (setting [6]).
On to `CN1CCc2c(c3ccccc3n2Cc2ccc(C(=O)NO)cc2)C1.Cl` (library stock concentration (final ~1000-fold dilution): 10 mM), for which the “NF-kB SEAP reporter activity” value amounted to 5.1 in the assay with RAW-Dual [1] (agonist: LPS (TLR4) 0.1 ug/mL), 1.71 in the assay on RAW-Dual [1] (setting [4]), 1.08 with RAW-Dual [1] (setting [5]) and 1.59 with RAW-Dual [1] (setting [6]).
For the compound `CN1CCc2c(c3ccccc3n2Cc2ccc(C(=O)NO)cc2)C1.Cl`, the “NF-kB SEAP reporter activity” value in the assay on RAW-Dual [2] (setting [7]) is 2.44; in the assay with RAW-Dual [2] (setting [8]) it was 2.55.
On to `CC(C)N(CCC(=O)c1ccc2ccccc2c1)Cc1ccccc1.Cl` (library stock concentration (final ~1000-fold dilution): 10 mM), for which the “NF-kB SEAP reporter activity” value stood at 0.45 in the assay on RAW-Dual [3] (agonist: LPS (TLR4) 0.1 ug/mL), 0.518 in the assay on RAW-Dual [3] (setting [4]), 0.615 in the assay on RAW-Dual [3] (setting [5]) and 0.442 in the assay on RAW-Dual [3] (setting [6]).
As for `CC(C)N(CCC(=O)c1ccc2ccccc2c1)Cc1ccccc1.Cl`, the “NF-kB SEAP reporter activity” value in the assay with RAW-Dual [2] (library stock concentration (final ~1000-fold dilution): 10 mM, cytotoxicity flag (confluency mask): cytotoxic (confluency <70% of control), agonist: Imiquimod (TLR7) […]) was 1.07; in the assay on RAW-Dual [2] (library stock concentration (final ~1000-fold dilution): 10 mM, cytotoxicity flag (confluency mask): cytotoxic (confluency <70% of control), agonist: MPLA (TLR4) […]), 0.507.
As for `Cc1cc(Nc2ccc(NC(=O)c3ccc(Nc4ccnc5ccccc45)cc3)cc2)nc(N)n1` (library stock concentration (final ~1000-fold dilution): 10 mM), the “NF-kB SEAP reporter activity” value with RAW-Dual [1] (agonist: LPS (TLR4) 0.1 ug/mL) was 2.34; with RAW-Dual [1] (setting [4]) it was 0.228; in the assay on RAW-Dual [1] (setting [5]), 0.856; with RAW-Dual [1] (setting [6]), 1.34.
In the case of `O=C(NCCO)c1cccc(-c2cc(Nc3ccc(OC(F)(F)F)cc3)ncn2)c1`, the “NF-kB SEAP reporter activity” value amounted to 1.09 with RAW-Dual [2] (setting [7]) and 1.23 with RAW-Dual [2] (setting [8]).
On the same counts, the results for `O=C(Nc1ccc(OC(F)(F)F)cc1)c1sccc1NCc1ccnc2ccccc12` are 1.77 and 2.25.
In the case of `O=C(Nc1ccc(OC(F)(F)F)cc1)c1sccc1NCc1ccnc2ccccc12` (library stock concentration (final ~1000-fold dilution): 10 mM), the “NF-kB SEAP reporter activity” value with RAW-Dual [1] (agonist: LPS (TLR4) 0.1 ug/mL) turned out to be 2.86; with RAW-Dual [1] (setting [4]) it was 1.18; in the assay on RAW-Dual [1] (setting [5]) it was 0.672; in the assay with RAW-Dual [1] (setting [6]) it was 1.07.
Consider `Cc1cc(Nc2ccc(NC(=O)c3ccc(Nc4ccnc5ccccc45)cc3)cc2)nc(N)n1`, for which the “NF-kB SEAP reporter activity” value in the assay with RAW-Dual [2] (setting [7]) stood at 1.31; in the assay with RAW-Dual [2] (setting [8]) it was 2.36.
For `O=C(NCCO)c1cccc(-c2cc(Nc3ccc(OC(F)(F)F)cc3)ncn2)c1` (library stock concentration (final ~1000-fold dilution): 10 mM), the “NF-kB SEAP reporter activity” value in the assay with RAW-Dual [1] (agonist: LPS (TLR4) 0.1 ug/mL) is 1.15; in the assay on RAW-Dual [1] (setting [4]), 0.796; with RAW-Dual [1] (setting [5]) it was 0.96; in the assay with RAW-Dual [1] (setting [6]) it was 1.03.
